From ChEMBL document CHEMBL2218924, “A broad activity screen in support of a chemogenomic map for kinase signalling research and drug discovery” (Biochem J, 2013)

Tests used:
[1] = biological target: Platelet-derived growth factor receptor alpha (Homo sapiens) (UniProt P16234); conditions: at 1 µM
[2] = biological target: Platelet-derived growth factor receptor alpha (Homo sapiens) (UniProt P16234); conditions: at 10 µM
[3] = biological target: Platelet-derived growth factor receptor beta (Homo sapiens) (UniProt P09619); conditions: at 1 µM
[4] = biological target: Platelet-derived growth factor receptor beta (Homo sapiens) (UniProt P09619); conditions: at 10 µM
[5] = biological target: T1, 3-phosphoinositide-dependent protein kinase 1 (Homo sapiens) (UniProt O15530); conditions: at 1 µM
T1 sequence (whole entry): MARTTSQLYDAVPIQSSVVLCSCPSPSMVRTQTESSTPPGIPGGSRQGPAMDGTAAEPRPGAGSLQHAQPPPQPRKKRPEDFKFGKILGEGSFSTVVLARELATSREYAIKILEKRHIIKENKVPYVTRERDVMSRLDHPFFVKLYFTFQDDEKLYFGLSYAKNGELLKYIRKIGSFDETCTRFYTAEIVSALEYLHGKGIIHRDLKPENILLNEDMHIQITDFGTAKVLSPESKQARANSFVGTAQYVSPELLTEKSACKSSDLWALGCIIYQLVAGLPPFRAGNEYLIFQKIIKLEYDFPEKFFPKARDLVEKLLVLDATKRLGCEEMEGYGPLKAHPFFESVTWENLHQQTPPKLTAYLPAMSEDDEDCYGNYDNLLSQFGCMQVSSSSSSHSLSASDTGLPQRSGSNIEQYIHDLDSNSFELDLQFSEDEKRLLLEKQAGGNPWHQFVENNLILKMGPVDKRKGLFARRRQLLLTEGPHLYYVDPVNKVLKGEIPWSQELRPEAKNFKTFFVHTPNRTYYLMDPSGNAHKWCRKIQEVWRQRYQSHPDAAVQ

[6] = biological target: T1, 3-phosphoinositide-dependent protein kinase 1 (Homo sapiens); conditions: at 10 µM
[7] = biological target: cAMP-dependent protein kinase catalytic subunit alpha (Homo sapiens) (UniProt P17612); conditions: at 1 µM
[8] = biological target: RAC-gamma serine/threonine-protein kinase (Homo sapiens) (UniProt Q9Y243); conditions: at 1 µM
Chain of RAC-gamma serine/threonine-protein kinase (Homo sapiens) (Q9Y243 whole entry): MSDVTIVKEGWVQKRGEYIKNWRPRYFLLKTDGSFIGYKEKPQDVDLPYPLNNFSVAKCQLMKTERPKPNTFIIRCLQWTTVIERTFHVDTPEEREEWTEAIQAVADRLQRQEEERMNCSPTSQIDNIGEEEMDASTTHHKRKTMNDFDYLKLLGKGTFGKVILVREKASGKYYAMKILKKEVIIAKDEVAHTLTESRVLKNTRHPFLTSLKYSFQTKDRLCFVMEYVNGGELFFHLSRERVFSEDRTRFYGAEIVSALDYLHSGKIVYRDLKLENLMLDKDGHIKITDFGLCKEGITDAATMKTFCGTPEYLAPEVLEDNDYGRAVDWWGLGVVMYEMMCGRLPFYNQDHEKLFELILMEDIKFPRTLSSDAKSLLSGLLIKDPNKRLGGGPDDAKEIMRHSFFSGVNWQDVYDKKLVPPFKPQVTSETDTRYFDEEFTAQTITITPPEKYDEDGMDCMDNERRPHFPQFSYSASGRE

[9] = biological target: RAC-gamma serine/threonine-protein kinase (Homo sapiens) (UniProt Q9Y243); conditions: at 10 µM
[10] = biological target: Protein kinase C alpha type (Homo sapiens) (UniProt P17252); conditions: at 1 µM
[11] = biological target: Protein kinase C alpha type (Homo sapiens) (UniProt P17252); conditions: at 10 µM
[12] = biological target: Protein kinase C beta type (Homo sapiens) (UniProt P05771); conditions: at 1 µM
Chain of Protein kinase C beta type (Homo sapiens) (P05771 2-671 limits assumed): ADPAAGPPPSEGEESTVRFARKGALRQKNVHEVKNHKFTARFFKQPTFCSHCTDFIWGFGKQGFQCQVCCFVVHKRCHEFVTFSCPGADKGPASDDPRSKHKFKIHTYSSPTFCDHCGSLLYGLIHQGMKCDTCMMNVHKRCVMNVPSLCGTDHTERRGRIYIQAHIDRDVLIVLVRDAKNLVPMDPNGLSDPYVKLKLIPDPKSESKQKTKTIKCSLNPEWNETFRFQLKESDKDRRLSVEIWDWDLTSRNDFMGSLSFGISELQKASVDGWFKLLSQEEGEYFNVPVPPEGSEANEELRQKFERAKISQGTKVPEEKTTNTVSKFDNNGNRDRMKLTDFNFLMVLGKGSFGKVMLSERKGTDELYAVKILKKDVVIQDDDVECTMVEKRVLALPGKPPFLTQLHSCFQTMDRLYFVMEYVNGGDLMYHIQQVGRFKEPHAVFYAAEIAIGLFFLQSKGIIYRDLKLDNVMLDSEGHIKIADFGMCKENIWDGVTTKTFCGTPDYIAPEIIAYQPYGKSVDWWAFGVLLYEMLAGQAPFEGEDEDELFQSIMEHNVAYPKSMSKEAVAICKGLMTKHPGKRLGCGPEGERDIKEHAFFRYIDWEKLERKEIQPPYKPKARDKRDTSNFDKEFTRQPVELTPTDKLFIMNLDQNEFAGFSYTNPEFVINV

[13] = biological target: Protein kinase C beta type (Homo sapiens) (UniProt P05771); conditions: at 10 µM
[14] = biological target: Protein kinase C beta type (Homo sapiens) (UniProt P05771); conditions: at 1 µM; remark: listed apart in the source
[15] = biological target: Protein kinase C beta type (Homo sapiens) (UniProt P05771); conditions: at 10 µM; remark: listed apart in the source
[16] = biological target: Protein kinase C gamma type (Homo sapiens) (UniProt P05129); conditions: at 1 µM
[17] = biological target: Protein kinase C gamma type (Homo sapiens) (UniProt P05129); conditions: at 10 µM
[18] = biological target: Protein kinase C delta type (Homo sapiens) (UniProt Q05655); conditions: at 1 µM
Chain of Protein kinase C delta type (Homo sapiens) (Q05655 whole entry, looked up): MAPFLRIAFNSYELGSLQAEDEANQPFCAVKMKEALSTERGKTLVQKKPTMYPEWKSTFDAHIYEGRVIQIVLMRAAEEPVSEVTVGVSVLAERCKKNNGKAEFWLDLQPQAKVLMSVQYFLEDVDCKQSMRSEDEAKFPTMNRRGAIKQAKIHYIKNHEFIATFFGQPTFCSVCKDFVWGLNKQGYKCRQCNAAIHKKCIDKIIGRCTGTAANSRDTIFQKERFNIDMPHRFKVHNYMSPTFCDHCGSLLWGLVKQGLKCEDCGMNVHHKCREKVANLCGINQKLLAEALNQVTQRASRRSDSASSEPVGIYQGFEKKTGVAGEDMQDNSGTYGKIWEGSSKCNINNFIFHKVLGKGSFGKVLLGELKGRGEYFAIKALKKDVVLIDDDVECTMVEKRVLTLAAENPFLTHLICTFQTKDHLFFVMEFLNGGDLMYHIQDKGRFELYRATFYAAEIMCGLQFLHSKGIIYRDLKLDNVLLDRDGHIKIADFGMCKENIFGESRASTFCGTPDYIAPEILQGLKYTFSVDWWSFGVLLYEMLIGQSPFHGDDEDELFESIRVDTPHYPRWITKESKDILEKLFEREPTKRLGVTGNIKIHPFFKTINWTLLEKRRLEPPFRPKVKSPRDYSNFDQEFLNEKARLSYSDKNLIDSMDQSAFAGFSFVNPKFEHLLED

[19] = biological target: Protein kinase C delta type (Homo sapiens) (UniProt Q05655); conditions: at 10 µM
[20] = biological target: cAMP-dependent protein kinase catalytic subunit alpha (Homo sapiens) (UniProt P17612); conditions: at 10 µM

Chain of Platelet-derived growth factor receptor alpha (Homo sapiens) (P16234 whole entry): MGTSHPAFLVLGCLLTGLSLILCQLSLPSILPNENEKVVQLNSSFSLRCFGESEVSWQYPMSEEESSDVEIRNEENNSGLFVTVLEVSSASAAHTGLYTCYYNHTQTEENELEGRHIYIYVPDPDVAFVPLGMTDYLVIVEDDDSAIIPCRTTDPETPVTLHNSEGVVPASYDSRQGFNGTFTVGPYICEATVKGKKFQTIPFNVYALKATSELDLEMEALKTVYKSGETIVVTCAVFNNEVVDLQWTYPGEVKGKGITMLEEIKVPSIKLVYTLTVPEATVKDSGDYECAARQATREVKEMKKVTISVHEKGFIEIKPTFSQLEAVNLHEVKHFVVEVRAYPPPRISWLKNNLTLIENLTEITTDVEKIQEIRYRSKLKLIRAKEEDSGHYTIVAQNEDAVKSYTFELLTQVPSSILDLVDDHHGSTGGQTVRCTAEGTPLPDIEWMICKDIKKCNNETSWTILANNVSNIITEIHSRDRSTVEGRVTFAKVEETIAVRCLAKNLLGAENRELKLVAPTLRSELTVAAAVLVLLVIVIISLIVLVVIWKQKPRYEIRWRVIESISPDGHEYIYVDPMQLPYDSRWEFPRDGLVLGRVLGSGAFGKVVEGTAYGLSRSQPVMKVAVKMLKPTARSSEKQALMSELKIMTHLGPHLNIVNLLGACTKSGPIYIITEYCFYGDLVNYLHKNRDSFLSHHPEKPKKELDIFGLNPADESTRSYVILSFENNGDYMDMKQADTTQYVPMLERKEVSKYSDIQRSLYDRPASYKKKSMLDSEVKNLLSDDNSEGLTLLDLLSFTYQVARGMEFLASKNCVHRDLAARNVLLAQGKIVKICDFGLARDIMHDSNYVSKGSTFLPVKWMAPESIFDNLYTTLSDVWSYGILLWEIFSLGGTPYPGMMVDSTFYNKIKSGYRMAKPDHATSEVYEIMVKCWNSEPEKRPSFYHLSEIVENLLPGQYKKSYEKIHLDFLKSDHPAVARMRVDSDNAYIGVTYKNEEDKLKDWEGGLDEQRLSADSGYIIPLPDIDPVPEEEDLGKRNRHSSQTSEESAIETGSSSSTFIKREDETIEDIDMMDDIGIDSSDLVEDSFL

Compound	residual activity [1]	residual activity [2]	residual activity [3]	residual activity [4]	residual activity [5]	residual activity [6]	residual activity [7]	residual activity [8]	residual activity [9]	residual activity [10]	residual activity [11]	residual activity [12]	residual activity [13]	residual activity [14]	residual activity [15]	residual activity [16]	residual activity [17]	residual activity [18]	residual activity [19]	residual activity [20]
COc1ccc(S(=O)(=O)N(CCO)c2ccccc2CN(C)C/C=C/c2ccc(Cl)cc2)cc1	109%	95%	109%	104%	119%	114%	105%	104%	56%	107%	94%	106%	102%	115%	96%	99%	104%	108%	106%	
Cc1cccc(-c2[nH]c(C(C)(C)C)nc2-c2ccc3c(c2)OCO3)n1							87%											98%	101%	91%
Nc1cccc(-c2cc3c(Oc4cccc(O)c4)ncnc3[nH]2)c1	48%	10%	48%	8%	92%	40%	94%				97%			104%	95%	98%	101%	100%	95%	85%
COc1cc2ncnc(Nc3ccc(NC(=O)c4ccccc4)cc3)c2cc1OC		81%		102%		106%	71%		102%		107%			100%	94%			107%	102%	85%
CC(=O)c1ccc(N2CCOCC2)cc1O		107%	112%	105%			87%	106%	104%	101%	102%	107%	101%	100%	93%	109%	108%	101%	103%	96%
N#Cc1cnc2cnc(NCc3cccnc3)cc2c1Nc1ccc(F)c(Cl)c1	97%	54%	119%	88%	45%	41%	5%			98%	55%	18%	18%					61%	24%	1%
O=C(O)c1ccc2c3c1cccc3c(=O)n1c3ccccc3nc21	113%	114%		108%	108%	82%	73%	102%	82%	99%	98%	125%	113%	115%	100%	94%	74%	100%	107%	89%
c1ccc(-c2n[nH]c3c2oc2ccccc23)cc1	33%	5%					70%	90%						96%	98%					
Cn1cc(/C=C2\C(=O)Nc3ccc(S(N)(=O)=O)cc32)c2ccccc21	77%	33%	98%	51%	76%	32%	93%	88%	81%	108%	104%	111%	109%	103%	108%		79%	101%	99%	57%
O=c1cc(-c2cccc3c2Sc2ccccc2S3)oc(N2CCOCC2)c1	106%		111%	92%	99%	107%	102%	106%	84%	95%	86%	102%	100%	104%	101%	99%	95%	100%	104%	104%
Cc1cc2ncc(-c3ccccc3)nc2cc1C			99%	96%			86%	90%	87%	106%	109%	125%	131%	100%	107%	106%	105%	103%	85%	75%
Cc1nc(-c2ccccc2)c(-c2ccncc2)o1	89%	83%	99%	92%	114%	102%	94%	118%	88%	113%	101%	109%	95%	106%	101%	108%		101%	90%	85%
